“And” between values parts separate entries of the source, which are not always exact repeats. Identical values can stand only once. In all, about 5,500 compounds went through this assay and about 2,000 (36%) were called active. Inconclusive results (about 18%) are left out. No stated cut-off is given here; in the data, active means normalized growth mostly below about 0.91 (no sharp cut-off); inconclusive means no clear call, values can overlap the other calls; inactive means mostly above about 0.92. Some of the results follow.
Test: chemical genetic growth profiling, strain panel (AID 1159580);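 further: tested at 20 µM; growth read once vehicle control cultures reached saturation at 30 °C; 1 = growth at the plate median or of vehicle wells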
Settings: S. cerevisiae deletion strains, growth OD

Measured: normalized growth

CCOC(N)=O
inactive: locus YAL013W, strain DEP1, stronger effect = lower value 0.999 | locus YAL021C, strain ccr4, stronger effect = lower value 0.989 | locus YAL026C, strain drs2, stronger effect = lower value 1 | locus YAL030W, strain snc1, stronger effect = lower value 0.994 | locus YBL061C, strain skt5, stronger effect = lower value 0.997 | locus YBR009C, strain hhf1, stronger effect = lower value 0.987 | locus YBR021W, strain FUR4, stronger effect = lower value 0.97 | locus YBR023C, strain chs3, stronger effect = lower value 0.993 | locus YBR171W, strain sec66, stronger effect = lower value 0.99 | locus YBR229C, strain ROT2, stronger effect = lower value 0.999 | locus YBR231C, strain swc5, stronger effect = lower value 0.995 | locus YBR279W, strain paf1, stronger effect = lower value 0.991 | locus YCL011C, strain gbp2, stronger effect = lower value 0.988 | locus YCL016C, strain dcc1, stronger effect = lower value 1 | locus YCL029C, strain bik1, stronger effect = lower value 1.01 | locus YCL061C, strain MRC1, stronger effect = lower value 0.995 | locus YCL069W, strain vba3, stronger effect = lower value 0.997 | locus YCR088W, strain abp1, stronger effect = lower value 1 | locus YDL005C, strain med2, stronger effect = lower value 0.986 | locus YDL035C, strain GPR1, stronger effect = lower value 1.01 | locus YDL040C, strain nat1, stronger effect = lower value 0.989 | locus YDL074C, strain BRE1, stronger effect = lower value 1 | locus YDL101C, strain DUN1, stronger effect = lower value 1 | locus YDL134C, strain PPH21, stronger effect = lower value 1.01 | locus YDL185W, strain tfp1, stronger effect = lower value 1.01 | locus YDL192W, strain arf1, stronger effect = lower value 1.01 | locus YDR001C, strain nth1, stronger effect = lower value 1 | locus YDR069C, strain doa4, stronger effect = lower value 0.985 | locus YDR101C, strain arx1, stronger effect = lower value 1 | locus YDR137W, strain rgp1, stronger effect = lower value 1.01 | locus YDR150W, strain NUM1, stronger effect = lower value 1 | locus YDR159W, strain sac3, stronger effect = lower value 0.984 | locus YDR162C, strain NBP2, stronger effect = lower value 0.973 | locus YDR195W, strain ref2 0.933 | locus YDR297W, strain sur2, stronger effect = lower value 0.992 | locus YDR318W, strain mcm21, stronger effect = lower value 1.02 | locus YDR334W, strain swr1, stronger effect = lower value 1 | locus YDR335W, strain msn5, stronger effect = lower value 0.997 | locus YDR388W, stronger effect = lower value 1.01 | locus YDR392W, strain spt3, stronger effect = lower value 0.997 | locus YDR502C, strain sam2, stronger effect = lower value 1 | locus YEL003W, strain gim4, stronger effect = lower value 0.997 | locus YEL037C, strain rad23, stronger effect = lower value 1.01 | locus YEL061C, strain CIN8 (second series), stronger effect = lower value 1.01 | locus YEL061C, strain CIN8, stronger effect = lower value 1 | locus YER015W, strain faa2, stronger effect = lower value 0.993 | locus YER016W, strain bim1, stronger effect = lower value 0.997 | locus YER110C, stronger effect = lower value 1.01 | locus YER111C, strain swi4, stronger effect = lower value 0.995 | locus YER155C, strain BEM2 (second series), stronger effect = lower value 0.994 | locus YER155C, strain BEM2, stronger effect = lower value 1 | locus YER167W, strain BCK2, stronger effect = lower value 1.01 | locus YFR010W, strain ubp6, stronger effect = lower value 0.997 | locus YGL078C, strain dbp3, stronger effect = lower value 1.01 | locus YGL086W, strain mad1, stronger effect = lower value 1.01 | locus YGL167C, strain pmr1, stronger effect = lower value 0.987 | locus YGL173C, strain kem1, stronger effect = lower value 0.982 | locus YGL227W, strain vid30, stronger effect = lower value 0.983 | locus YGL240W, strain doc1, stronger effect = lower value 0.982 | locus YGL248W, strain PDE1, stronger effect = lower value 1 | locus YGL253W, strain hxk2, stronger effect = lower value 0.993 | locus YGR078C, strain PAC10, stronger effect = lower value 0.991 | locus YGR135W, strain pre9, stronger effect = lower value 0.991 | locus YGR229C, strain SMI1, stronger effect = lower value 0.985 | locus YGR252W, strain gcn5, stronger effect = lower value 1.08 | locus YHR013C, strain ard1, stronger effect = lower value 0.975 | locus YHR027C, strain rpn1, stronger effect = lower value 0.997 | locus YHR030C, strain SLT2, stronger effect = lower value 1.01 and 0.987 | locus YHR079C, strain IRE1 (second series), stronger effect = lower value 1.01 | locus YHR079C, strain IRE1, stronger effect = lower value 0.983 | locus YHR094C, strain hxt1, stronger effect = lower value 1 | locus YHR129C, strain ARP1, stronger effect = lower value 1.01 | locus YHR142W, strain chs7, stronger effect = lower value 0.995 | locus YHR200W, strain rpn10, stronger effect = lower value 1.01 | locus YIL066C, strain RNR3, stronger effect = lower value 1.03 | locus YIL073C, strain SPO22, stronger effect = lower value 1.06 | locus YIL125W, strain kgd1, stronger effect = lower value 1 | locus YIR030C, strain dcg1, stronger effect = lower value 1 | locus YJL092W, strain hpr5, stronger effect = lower value 0.995 | locus YJL095W, strain BCK1 (second series), stronger effect = lower value 0.992 | locus YJL095W, strain BCK1, stronger effect = lower value 1.01 and 0.996 | locus YJL115W, strain asf1, stronger effect = lower value 0.999 | locus YJL129C, strain trk1, stronger effect = lower value 1 | locus YJL134W, strain LCB3, stronger effect = lower value 1.01 | locus YJL154C, strain vps35, stronger effect = lower value 1 | locus YJL164C, strain tpk1, stronger effect = lower value 0.991 | locus YJL166W, strain qcr8, stronger effect = lower value 0.99 | locus YJL168C, strain set2, stronger effect = lower value 1.02 | locus YJL187C, strain SWE1 (second series), stronger effect = lower value 1.02 | locus YJL187C, strain SWE1, stronger effect = lower value 0.997 | locus YJR043C, strain POL32, stronger effect = lower value 1.02 | locus YJR066W, strain TOR1, stronger effect = lower value 0.959
